Sampled rows, rich in hits. Any-hit rate of the full collection: about 2.8%.
HIF-2a block: inhibitors of HIF-2a | 786-0 RCC cells HIF-2a reporter, luciferase luminescence, overnight | inhibition, % at 18.8 µM | 0.72% of 360,000 active;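 active = inhibition of the luminescence signal of 40% or more relative to plate controls, in a single-dose primary screen at 18.75 µM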
Shn3 inh set2: inhibitors of Schnurri-3 3'UTR reporter in osteoblasts; Clone20 osteoblast Shn3 3'UTR firefly luciferase, 24 h; inhibition, % at 12.5 µM; 0.52% of 360,000 active;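 active = mean inhibition of at least 75% with every replicate also reaching 75%; inconclusive = mean inhibition at least 75% but some replicate below; inactive = mean inhibition below 75%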;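 note: 0% = median of neutral control wells and 100% = pilot-screen positive control compound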
CF NFkB block: blocks PAF-induced NF-kB reporter in cystic fibrosis cells; inhibition, % at 5 µM; 0.86% of 360,000 active; KKLEB NF-kB-GFP reporter, GFP fluorescence overnight; AID 588850;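 active = at least 50% inhibition at 5 µM, scaled per plate between neutral and stimulator controls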;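 note: PAF is a Pseudomonas aeruginosa culture filtrate used as stimulus; plate controls were PAF-stimulated DMSO wells for no effect and unstimulated DMSO wells for full effect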
Peg3 prom inh: Peg3 promoter activity inhibition; inhibition, % at 20 µM; 1.7% of 360,000 active; HeLa PEG-Prom luciferase reporter, luminescence, overnight;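 active = inhibition of at least 50% at 20 µM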
MITF TRPM1 inh: MITF TRPM1 promoter inhibition in SK-MEL-5 cells; SK-MEL-5 TRPM1 promoter luciferase, 24 h; inhibition, % at 12.5 µM; 0.83% of 330,000 active; AID 488899;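 active = mean inhibition across replicates of 60% or more, whatever share of single replicates reaches that level; inconclusive = some that reach 60%, reason not given; inactive = mean inhibition across replicates below 60%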
KKLEB tox: counter-screen for CF NF-kB inhibitors: cytotoxicity; KKLEB CF airway cells viability, ATPlite luminescence, overnight; stronger effect = lower value; cells stimulated with P. aeruginosa culture filtrate; activity change (cytotoxicity), % at 5 µM; 0.36% of 360,000 active; AID 602141;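 active = corrected activity change at or below -50% at 5 µM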
Mdm2 MdmX conf: Mdm2/MdmX (human) interaction inhibition, confirmed. SaOS-2 split-luciferase Mdm2/MdmX complementation, luminescence. shares compounds with HIF-2a block. inhibition, % at 8 µM. 99% of 740 active. AID 504601;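 active = mean inhibition of the luminescence signal across two replicates at or above 26 percent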
Target sequence (O15151 whole entry, looked up): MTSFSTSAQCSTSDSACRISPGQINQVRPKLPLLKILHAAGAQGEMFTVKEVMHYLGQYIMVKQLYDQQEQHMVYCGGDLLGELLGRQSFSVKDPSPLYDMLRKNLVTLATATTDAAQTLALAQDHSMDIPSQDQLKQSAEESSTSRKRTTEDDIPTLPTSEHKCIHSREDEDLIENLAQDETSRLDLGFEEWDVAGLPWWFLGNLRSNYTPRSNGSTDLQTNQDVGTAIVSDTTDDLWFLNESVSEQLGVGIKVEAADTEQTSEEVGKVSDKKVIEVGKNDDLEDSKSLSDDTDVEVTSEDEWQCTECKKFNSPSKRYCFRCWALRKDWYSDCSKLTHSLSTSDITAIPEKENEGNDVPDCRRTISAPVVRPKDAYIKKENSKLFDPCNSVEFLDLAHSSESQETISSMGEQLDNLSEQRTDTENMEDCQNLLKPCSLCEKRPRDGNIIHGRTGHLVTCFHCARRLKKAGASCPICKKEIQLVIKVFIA
Target sequence (Q00987 whole entry, looked up): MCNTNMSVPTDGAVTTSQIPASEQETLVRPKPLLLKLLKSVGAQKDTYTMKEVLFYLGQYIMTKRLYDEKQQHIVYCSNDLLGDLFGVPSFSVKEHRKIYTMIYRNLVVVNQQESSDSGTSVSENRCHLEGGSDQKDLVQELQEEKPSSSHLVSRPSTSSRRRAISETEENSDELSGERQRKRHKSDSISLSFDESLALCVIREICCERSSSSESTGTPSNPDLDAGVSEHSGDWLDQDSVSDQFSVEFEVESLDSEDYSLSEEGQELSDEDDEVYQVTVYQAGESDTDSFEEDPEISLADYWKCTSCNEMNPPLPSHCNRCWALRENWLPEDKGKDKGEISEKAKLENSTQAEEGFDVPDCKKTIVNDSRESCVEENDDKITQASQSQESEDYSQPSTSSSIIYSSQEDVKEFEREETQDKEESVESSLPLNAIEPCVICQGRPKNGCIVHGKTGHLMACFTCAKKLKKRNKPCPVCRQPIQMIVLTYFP
HIF-2a conf: HIF-2a inhibition, single concentration confirmation | AID 651580 | shares compounds with HIF-2a block | 786-0 RCC cells, HIF-2a luciferase reporter luminescence, overnight | 56% of 1,800 active | inhibition, % at 18.8 µM;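 active = mean inhibition across four replicates of at least 40 percent at the single tested concentration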
HIF-1a cs: HIF-1a inhibition counter-screen for HIF-2a hits; AID 651589; MiaPaCa-2 HIF-1a luciferase reporter, desferoxamine, overnight; shares compounds with HIF-2a block; inhibition, % at 18.8 µM; 72% of 1,800 active;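 active = mean inhibition of the reporter signal across four replicates at the single tested dose of 50% or more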
* hit, by the source's call; u = inconclusive; x = not tested or not shown.

SMILES | HIF-2a block | Shn3 inh set2 | CF NFkB block | Peg3 prom inh | MITF TRPM1 inh | KKLEB tox | HIF-2a conf | HIF-1a cs | others
COc1ccccc1-c1cc(C(F)(F)F)nc(S(=O)(=O)CCCC(=O)NCc2ccc(F)cc2)n1 | 80* | 88* | 95* | 107* | 90* | -88* | 71* | 102* | Mdm2 MdmX conf=103*
CCOC(=O)CCCC(=O)Nc1ncnc2c1C(c1ccccc1)c1c(ccc3ccccc13)O2 (stereo not drawn) | 25 | 30 | -11 | 36 | -2 | 4 | x | x
Cc1ccc(NS(=O)(=O)c2ccc3c(c2)C(=O)c2ccccc2C3=O)c(C)c1 | 19 | 4 | 24 | 21 | 24 | -1 | x | x
CC(C)CC(=O)/C(=C\c1ccc(Cl)cc1Cl)n1cncn1 | 94* | 14 | 86* | 105* | 86* | -81* | 94* | 107*
CCC(C)c1ccc(NC(=O)c2c([N+](=O)[O-])cnn2CC)cc1 (stereo not drawn) | -40 | -3 | -29 | -33 | 1 | 13 | x | x
COc1ccc(CN2CCSc3sccc3C2=O)cc1 | 6 | -26 | 12 | 1 | 2 | 12 | x | x
COc1cc(/C=C2\SC(=S)N(CCC(=O)NC3CCCC3)C2=O)cc(OC)c1OC | 7 | -9 | 6 | 38 | 29 | -6 | x | x
CC1=C(C(=O)OCc2ccc3c(c2)OCO3)C(c2ccc(F)cc2)NC(=O)N1 (stereo not drawn) | 23 | 7 | 86* | 55* | 46 | -32 | x | x | Mdm2 MdmX conf=97*
COc1ccc(C(=O)/C=C/C(=O)N(CC(=O)NC2CCCCC2)Cc2cccs2)c(O)c1 | 95* | 93* | 35 | 105* | 105* | -16 | 95* | 101*
CC(=O)N(C)/C=C1\Sc2ccccc2C1=O | -10 | 1 | 8 | -1 | -1 | -10 | x | x
CCc1ccccc1NC(=O)C1CCN(S(=O)(=O)c2ccc3c(c2)N(C(C)=O)CCO3)CC1 | 13 | -13 | 6 | 10 | 4 | 7 | x | x
C[C@@]12CCC=C[C@H]1[C@H](c1ccc3ccccc3c1)N(Cc1ccccc1)C2=O | 26 | -3 | 45 | 26 | -7 | -25 | x | x
COc1ccc2cc3c(N)nn(C(=O)Cc4c[nH]c5ccccc45)c3nc2c1 | 50* | 23 | 86* | 106* | 63* | -26 | 30 | 102* | Mdm2 MdmX conf=102*
O=C(CCCN1C(=O)/C(=C/c2ccccc2)SC1=S)Nc1cccc(O)c1 | 73* | 0 | 8 | 78* | -9 | -9 | x | x | Mdm2 MdmX conf=103*
COC(=O)N/N=C/c1cc(N=Nc2ccccc2)ccc1O | -99 | 8 | 13 | -44 | 0 | 14 | x | x
O=C1/C(=N\S(=O)(=O)c2cccs2)C([n+]2ccc(CCCc3ccccc3)cc2)=C([O-])c2ccccc21 | 7 | x | 2 | 15 | x | -4 | x | x
Cc1ccc(N2CCN(C(=O)N3CCOCC3)CC2)c(C)c1 | 22 | 6 | 3 | -1 | -4 | 8 | x | x
C=CCOC(=O)CSCC(NC(=O)OC(C)(C)C)C(=O)OCC (stereo not drawn) | 58* | -5 | -17 | 2 | 9 | 11 | 45* | 24
O=C(NC(=C(Cl)Cl)S(=O)(=O)c1ccc(Cl)cc1)c1ccccc1 | 62* | -17 | 25 | 61* | 38 | -5 | 4 | 103*
Cc1ccc(O)c(CNCCNCc2cc(C)ccc2O)c1 | 10 | 25 | 11 | 29 | -4 | -13 | x | x
CCOc1ccc(-c2noc(CCC(=O)O)n2)cc1 | 75* | 59 | -5 | -15 | 68* | -13 | 81* | 69*
CC(=O)N/N=C\c1cccc(OC/C=C/c2ccccc2)c1 | 48* | -58 | 3 | -71 | -13 | -5 | 56* | -30
Cc1ccc(/C=C2/SC(=S)N(CCCC(=O)Nc3ccc(O)cc3)C2=O)cc1 | -8 | 13 | -10 | -62 | 44 | 4 | x | x | Mdm2 MdmX conf=101*
COc1cccc(-c2nn(C)c3sc(C(=O)N4CCOCC4)cc23)c1 | -4 | 4 | -24 | 2 | x | -7 | x | x
Cc1c(CCC(=O)O)c(=O)oc2cc3oc4c(c3cc12)CCCC4 | 74* | 29 | -18 | -75 | 28 | 13 | 83* | 47
SMILES | HIF-2a block | Shn3 inh set2 | CF NFkB block | Peg3 prom inh | MITF TRPM1 inh | KKLEB tox | HIF-2a conf | HIF-1a cs | others
COc1ccc(C[C@H]2CN3C(=NC[C@@H]3Cc3ccc(O)cc3)N2CCNC(=O)c2ccc(C)c(Br)c2)cc1 | -4 | 31 | 21 | 45 | 24 | -17 | x | x
CN(C)c1ccc(-n2cccc2/C=C/[N+](=O)[O-])cc1 | 91* | -22 | -36 | 94* | 66* | -9 | 89* | 106*
CC(C)(C)c1ccc(C(=O)Nc2sc3c(c2C(=O)O)CCC3)cc1 | 96* | 29 | -8 | 24 | 66* | 3 | 96* | 75*
COc1cccc(/C=N/Nc2cc(-n3nc(C)cc3-c3ccccc3)ncn2)c1O | 16 | 90* | 48 | 52* | 28 | -19 | x | x | Mdm2 MdmX conf=91*
Cc1ccc(C(=O)NC(=C(Cl)Cl)S(=O)(=O)c2ccc(C)cc2)cc1 | 9 | -14 | -16 | 18 | 0 | -7 | x | x
CCc1nnc2c(NCCc3ccccc3)nc3ccccc3n12 | 0 | 7 | -2 | 13 | 32 | 1 | x | x
O=S(=O)(CCSc1nc2ccccc2s1)c1nc2ccccc2s1 | 57* | -5 | 73* | 58* | 39 | -43 | 25 | 69* | Mdm2 MdmX conf=103*
O=C(CCl)N=c1sccn1Cc1ccc(Cl)cc1Cl | 17 | 5 | 90* | 24 | 19 | -85* | x | x | Mdm2 MdmX conf=103*
COc1ccc(NC(=O)c2oc3ccccc3c2CSC)cc1S(=O)(=O)N1CCOCC1 | 12 | 60 | 2 | 7 | 7 | 6 | x | x
Cc1[nH]n(-c2ccccc2)c(=O)c1/C=N/Nc1nncc(-c2ccccc2)n1 | -89 | 75 | 41 | 18 | 50 | -39 | x | x | Mdm2 MdmX conf=84*
CCN1C(=O)N(CC)C(O)(c2ccccc2)C1(O)c1ccccc1 (stereo not drawn) | 8 | -15 | 13 | 3 | 1 | -1 | x | x
OCCCn1c(CCNc2nc(-c3ccc(Cl)cc3)cs2)nc2cc(C(F)(F)F)ccc21 | -23 | 26 | -13 | -7 | 2 | -5 | x | x
CCOC(=O)CNC(=O)CSc1ncnc2c1cnn2-c1ccccc1 | 41* | -1 | 11 | 19 | 0 | 1 | 30 | -7
